Bioassay records deposited in PubChem BioAssay by several laboratories.
Hits are enriched below; roughly 4.8% of the tested compounds scored in any of these assays.
APP 5UTR inh: APP translation inhibition; SH-SY5Y APP 5'UTR-luciferase reporter, luminescence; inhibition, % at 2 µM; actives 0.82% (n = 190,000);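 active = inhibition above a set limit, derived from the sample mean plus 3 SD, cut at about 45% in these data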
Hsp70 activator: transcriptional activators of Hsp70; HeLa Hsp70 promoter luciferase reporter, luminescence; scaled: vehicle 0, proteasome-inhibitor control 100%; activation, % at 10 µM; actives 0.04% (n = 200,000); AID 1203;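 active = activation above the mean across all tested compounds plus 3 SD, cutoff set per campaign, cut at about 5.5% in these data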;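 also: 100% = MG132 at 30 µM as the positive control and 0% = DMSO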
STAT1 act: increases IFN-gamma driven STAT1 reporter signal; NIH 3T3 STAT1-luciferase reporter, luminescence; 100% = IFN-gamma alone, no compound; activation (% of control), % at 5.5 µM; actives 2.6% (n = 200,000); AID 932;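 active = activation above the screen-wide mean activation plus 3 SD, cut at about 130% in these data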;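 also: raw ratio to IFN-gamma control signal so 100% means no change and 0% no light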
APP 5'UTR act: APP 5'UTR luciferase reporter activation; activation, % at 2 µM; actives 1% (n = 190,000); SH-SY5Y APP 5'UTR luciferase reporter, luminescence; zero percent = DMSO vehicle wells;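 active = activation above a set limit, based on mean plus 3 SD of controls, cut at about 140% in these data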
Wee1 stabilizer: blocks degradation of human Wee1 kinase. AID 1321. HeLa Luc-Wee1K328M stability, luciferase luminescence; 100% = proteasome inhibitor MG132 effect. actives 1.2% (n = 220,000). reporter increase, % at 5 µM;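 active = activation above the mean of all tested compounds plus 3 SD, set per screening run, cut at about 8.8% in these data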;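 also: cells exposed to compound for 20 h before luminescence read; 0% = DMSO alone and 100% = MG132 at 30 µM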
Target sequence (P30291 whole entry K328M): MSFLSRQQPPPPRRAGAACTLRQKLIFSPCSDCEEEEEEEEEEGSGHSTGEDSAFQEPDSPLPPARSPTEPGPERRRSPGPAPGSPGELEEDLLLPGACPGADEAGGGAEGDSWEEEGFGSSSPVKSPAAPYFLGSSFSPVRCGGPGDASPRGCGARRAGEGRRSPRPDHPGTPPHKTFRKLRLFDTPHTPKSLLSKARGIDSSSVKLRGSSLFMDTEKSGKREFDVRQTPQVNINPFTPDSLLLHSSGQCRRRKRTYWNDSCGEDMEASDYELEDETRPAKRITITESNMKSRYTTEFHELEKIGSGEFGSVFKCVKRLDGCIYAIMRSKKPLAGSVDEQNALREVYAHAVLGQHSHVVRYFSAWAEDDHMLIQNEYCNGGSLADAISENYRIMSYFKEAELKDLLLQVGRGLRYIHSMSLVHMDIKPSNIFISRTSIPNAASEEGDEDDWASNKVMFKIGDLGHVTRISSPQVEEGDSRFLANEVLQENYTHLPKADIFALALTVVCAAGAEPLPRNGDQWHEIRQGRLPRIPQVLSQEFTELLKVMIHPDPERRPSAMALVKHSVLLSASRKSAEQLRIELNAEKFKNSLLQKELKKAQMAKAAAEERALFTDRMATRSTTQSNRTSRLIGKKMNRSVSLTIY
NF-kB neuron act: raises NF-kB expression in human neuronal cells; NF-kB reporter expression; stronger effect = higher value; fold change at 12.5 µM; actives 1.6% (n = 190,000); in the data active = fold change above about 3.3
Active calls of the source: *.

For COc1ccc(C2c3ccsc3CCN2C(=O)NC(C)(C)C)cc1 (configuration not stated) the results were Wee1 stabilizer -2.6.
For O=C(O)c1ccccc1C(=O)N1CCN(c2cccc(Cl)c2)CC1 the results were APP 5UTR inh -4.1, Hsp70 activator -0.1, STAT1 act 89.1, APP 5'UTR act 4.1, Wee1 stabilizer -0.3 and NF-kB neuron act 1.11.
O=S(=O)(NCC1CCCO1)c1ccc(S(=O)(=O)N2CCCC2)cc1 (configuration not stated) was read as APP 5UTR inh 11.1, Hsp70 activator -0.2, STAT1 act 100.3, APP 5'UTR act -11.1, Wee1 stabilizer -1.2 and NF-kB neuron act 0.98.
CN(C)C=NCCn1c(N2CCOCC2)nc2c1c(=O)n(C)c(=O)n2C was read as APP 5UTR inh -18.7, Hsp70 activator -0.4, STAT1 act 112.7, APP 5'UTR act 18.7, Wee1 stabilizer 0.4 and NF-kB neuron act 1.11.
Cc1ccc(NS(=O)(=O)c2cc(C(=O)N3CCN(C)CC3)ccc2C)cc1C was read as APP 5UTR inh -18.4, Hsp70 activator -0.1, STAT1 act 96.0, APP 5'UTR act 18.4, Wee1 stabilizer 8.9* and NF-kB neuron act 1.14.
For O=C(NC(=S)Nc1cccnc1)c1cc2ccccc2o1 the results were APP 5UTR inh 3.3, Hsp70 activator 0.0, STAT1 act 130.7*, APP 5'UTR act -3.3, Wee1 stabilizer -1.5 and NF-kB neuron act 1.86.
For CCOC(=O)c1ccc2nc(NC(=O)c3cccs3)sc2c1 the results were APP 5UTR inh -57.7, Hsp70 activator 0.0, STAT1 act 140.4*, APP 5'UTR act 57.7, Wee1 stabilizer -0.4 and NF-kB neuron act 6.99*.
For CCCn1cc(CN2CCN(Cc3ccc(C)o3)C(CCO)C2)c(C)n1 (configuration not stated) the results were APP 5UTR inh -13.8, Hsp70 activator -0.2, STAT1 act 95.2, APP 5'UTR act 13.8 and Wee1 stabilizer 0.8.
`O=C(Nc1nccs1)c1cncc(Br)c1` gave APP 5UTR inh -42.7, Hsp70 activator 0.1, STAT1 act 142.9*, APP 5'UTR act 42.7, Wee1 stabilizer 4.7 and NF-kB neuron act 0.94.
NC(=S)N=Nc1c(O)[nH]c2ccc(F)cc12 was read as APP 5UTR inh 4.5, Hsp70 activator -0.1, STAT1 act 103.8, APP 5'UTR act -4.5, Wee1 stabilizer 0.3 and NF-kB neuron act 1.03.
Screening CCc1ccc(-c2ccc(C(=O)O)cc2)nc1 returned APP 5UTR inh -47.5, Hsp70 activator 0.3, STAT1 act 116.9, APP 5'UTR act 47.5, Wee1 stabilizer 2.1 and NF-kB neuron act 1.71.
Screening COc1ccc(NS(=O)(=O)c2ccc(NC(=O)c3ccccc3)cc2)nn1 returned APP 5UTR inh 5.7, Hsp70 activator 0.0, STAT1 act 103.2, APP 5'UTR act -5.7 and Wee1 stabilizer 10.8*.
O=C1Nc2ccccc2S/C1=C\C(=O)N1CCCC1 was read as APP 5UTR inh -45.2, Hsp70 activator -0.5, STAT1 act 103.6, APP 5'UTR act 45.2, Wee1 stabilizer -0.4 and NF-kB neuron act 2.23.
For COc1c(Cl)cnn(-c2ccc(C)cc2)c1=O the results were APP 5UTR inh 13.2, Hsp70 activator -0.4, STAT1 act 99.9, APP 5'UTR act -13.2, Wee1 stabilizer -1.6 and NF-kB neuron act 1.24.
For O=C(Cc1cccc2ccccc12)N/N=C/c1ccc(Sc2cccc3cccnc23)o1 the results were APP 5UTR inh 54.4*, Hsp70 activator 0.7, STAT1 act 96.9, APP 5'UTR act -54.4, Wee1 stabilizer -1.3 and NF-kB neuron act 0.7.
For CC(=O)Nc1ccc(NC(=O)c2c(C)nc3ccccn23)cc1 the results were APP 5UTR inh 0.8, Hsp70 activator 0.0, STAT1 act 100.3, APP 5'UTR act -0.8, Wee1 stabilizer 1.4 and NF-kB neuron act 1.43.
CC(/C=N/N1CCN(c2ccccc2)CC1)=C\c1ccco1 was read as APP 5UTR inh -79.9, Hsp70 activator 0.1, STAT1 act 137.8*, APP 5'UTR act 79.9, Wee1 stabilizer 4.4 and NF-kB neuron act 3.64*.
`CSc1cccc(NC(=O)/C=C/c2ccc(Cl)cc2)c1` gave APP 5UTR inh -19.7, Hsp70 activator -0.1, STAT1 act 111.2, APP 5'UTR act 19.7, Wee1 stabilizer 2.9 and NF-kB neuron act 1.78.
`CN(C)S(=O)(=O)c1ccc2nnn(O)c2c1` gave APP 5UTR inh -7.8, Hsp70 activator -0.3, STAT1 act 104.3, APP 5'UTR act 7.8, Wee1 stabilizer -4.7 and NF-kB neuron act 0.83.
CSCCC(NS(=O)(=O)c1cccs1)C(=O)NCc1cccs1 (configuration not stated) was read as APP 5UTR inh 47.3*, Hsp70 activator -0.1, STAT1 act 100.0, APP 5'UTR act -47.2, Wee1 stabilizer -1.8 and NF-kB neuron act 1.15.
Screening Cc1occc1C(=O)Nc1ccc2c(c1)OCCO2 returned APP 5UTR inh -82.5, Hsp70 activator 0.3, STAT1 act 131.1*, APP 5'UTR act 82.5, Wee1 stabilizer 1.2 and NF-kB neuron act 3.12.
`Cc1ccc(COc2ccc(Br)cc2/C=N/O)cc1` gave APP 5UTR inh -78.0, Hsp70 activator 0.0, STAT1 act 135.4*, APP 5'UTR act 78.0, Wee1 stabilizer -0.2 and NF-kB neuron act 3.15.
Screening COc1ccc(-n2c(=O)[nH]cc(C(=O)N3CCCc4ccccc43)c2=O)cc1 returned APP 5UTR inh -2.4, Hsp70 activator -0.1, STAT1 act 88.6, APP 5'UTR act 2.4, Wee1 stabilizer -1.6 and NF-kB neuron act 0.93.
For Cc1cc(C)nc(Sc2nc(C)nc3c2oc2ccccc23)n1 the results were APP 5UTR inh 5.6, Hsp70 activator -0.3, STAT1 act 98.0, APP 5'UTR act -5.6, Wee1 stabilizer -1.0 and NF-kB neuron act 7.44*.
COc1ccc(C(=O)N=c2sc3c(C)ccc(OC)c3n2C)cc1 was read as APP 5UTR inh -79.6, Hsp70 activator 0.4, STAT1 act 141.6*, APP 5'UTR act 79.6, Wee1 stabilizer -1.1 and NF-kB neuron act 3.12.
For CCCCn1c(SCC(=O)OCC)nc2c1c(=O)[nH]c(=O)n2C the results were APP 5UTR inh -19.9, Hsp70 activator -0.3, STAT1 act 94.8, APP 5'UTR act 19.9, Wee1 stabilizer -2.4 and NF-kB neuron act 1.14.
For O=C(Cc1ccc(Cl)cc1)Nc1ccc(NC(=O)c2cccs2)cc1 the results were APP 5UTR inh 7.4, Hsp70 activator 0.0, STAT1 act 113.6, APP 5'UTR act -7.4, Wee1 stabilizer 9.7* and NF-kB neuron act 1.14.
For CCN1CCN(CCNC(=O)C2CCCN(Cc3nc(-c4cccc(Cl)c4)oc3C)C2)CC1 (configuration not stated) the results were Hsp70 activator -0.3, STAT1 act 97.9, Wee1 stabilizer -1.1 and NF-kB neuron act 0.68.
CC1=CC(=O)C=C(C)C1=NOS(=O)(=O)c1ccccc1 was read as APP 5UTR inh 80.2*, Hsp70 activator 0.5, STAT1 act 91.4, APP 5'UTR act -80.2, Wee1 stabilizer 1.1 and NF-kB neuron act 3.96*.
For CCOC(=O)c1sc(NC(=O)c2ccc(Cl)s2)cc1C the results were APP 5UTR inh -75.7, Hsp70 activator 0.0, STAT1 act 132.1*, APP 5'UTR act 75.7, Wee1 stabilizer -0.7 and NF-kB neuron act 2.15.
